Experimental data reported in PubChem BioAssay AID686978 (National Center for Advancing Translational Sciences (NCATS), 2013).
About 64,000 (15%) of roughly 420,000 compounds were called active. Inconclusive results (about 27%) are left out. Only a sample is shown. Values without a mark were called inactive. The call rests on the fitted dose curve; in most records, active means well fitted inhibition curve with a large enough effect; inconclusive means small, poorly fitted or top-dose-only effect; inactive means flat fitted curve, though single readings scatter.
On the % scale 0 is the no-effect control and ±100 the full control effect; potency means the concentration at half of the fitted maximal effect.

Assay: qHTS for Inhibitors of human tyrosyl-DNA phosphodiesterase 1 (TDP1): qHTS in cells in absence of CPT; further: nearly all actives have a fitted effect of over 55% in size
Details: DT40 Tdp1-/- hTDP1 cells, no CPT, ATP luminescence, 48 h; activity change, negative = growth inhibition: at 46.2 µM (top of the series)
Summary of the method: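 Growth of hTDP1-complemented DT40 Tdp1-knockout cells is measured by ATP luminescence after at least 48 hr compound exposure at 37 °C, with DMSO substituting for the 20 nM CPT used in the parallel screen.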
For `O=C(O)CCCCCCCCCC[n+]1ccccc1`, the “activity change, negative = growth inhibition” value was 23%.
For `COc1ccccc1NC(=O)C(C)OC(=O)CC1CCCC1` (stereo unspecified), the “activity change, negative = growth inhibition” value was -0.667%.
In the case of `COC(=O)C1(S(=O)(=O)C2(C(=O)OC)CCCC2)CCCC1`, the “activity change, negative = growth inhibition” value is reported as -4.39%.
In the case of `COc1ccc(Cc2nnc(NS(=O)(=O)Cc3ccccc3)s2)cc1`, the “activity change, negative = growth inhibition” value is reported as 6.02%.
With `CC(=O)CSc1nnc(CSc2ncccn2)n1C1CCCCC1` the “activity change, negative = growth inhibition” value was -0.234%.
With `COc1cccc(CNC(=O)C2CC(=O)N(C3CCCCCCC3)C2)c1` (stereo unspecified) the “activity change, negative = growth inhibition” value was 3.44%.
In the case of `CCNC(=O)N1c2ccccc2Sc2ccccc21`, the “activity change, negative = growth inhibition” value is reported as -18%.
In the case of `COc1ccc(C(=O)Nc2ccc(CN3CCOCC3)cc2)cc1`, the “activity change, negative = growth inhibition” value is reported as -13.6%.
For `Cc1ccc(C(=O)Nc2cc3c(cc2N2CCCC2)n(C)c(=O)c(=O)n3C)cc1`, the Potency was 20.6 µM (active).
With `COc1ccc(NC(=O)CN2CCN(S(=O)(=O)c3ccc(F)cc3)CC2)cc1Cl` the “activity change, negative = growth inhibition” value was -18%.
In the case of `C=CCN(c1ccc(C(=O)Nc2cc(C)cc(C)c2)cc1)S(C)(=O)=O`, the “activity change, negative = growth inhibition” value is reported as -24.1%.
In the case of `COc1cccc(NC(=O)Cc2ccc(C)cc2)c1`, the “activity change, negative = growth inhibition” value is reported as -1.58%.
In the case of `Cc1cc(F)ccc1N1CCC(N2CCN(C)C(CCO)C2)CC1` (stereo unspecified), the “activity change, negative = growth inhibition” value is reported as -12.5%.
With `CCc1ccc(NC(=O)C(=O)N/N=C(\C)CC(=O)NCCOC)cc1` the “activity change, negative = growth inhibition” value was -7.62%.
In the case of `COc1cc(C)c(C)cc1S(=O)(=O)N1CCCc2ccccc21`, the Potency is reported as 16.4 µM (active).
For `CC1CCCCC1NC(=O)CSc1nnc(-c2ccncc2)n1CCCN(C)C` (stereo unspecified), the “activity change, negative = growth inhibition” value was -2.07%.
In the case of `COc1cc(CN2CCC(C(N)=O)CC2)ccc1OCc1ccccc1`, the “activity change, negative = growth inhibition” value is reported as -5.51%.
With `CSc1nc2sc3c(c2c(=O)[nH]1)CCc1ccccc1-3` the “activity change, negative = growth inhibition” value was -1.5%.
For `CCS(=O)(=O)NCCc1ccc(OC)c(OC)c1`, the “activity change, negative = growth inhibition” value was -19.1%.
In the case of `CN(C)C(=O)c1ccc(NC(=O)COC(=O)c2cc3c(s2)CCCCC3)cc1`, the “activity change, negative = growth inhibition” value is reported as -5.24%.
For `O=C(CSc1ncnc2c1nnn2Cc1ccc(F)cc1)NC1CCCC1`, the “activity change, negative = growth inhibition” value was 1.56%.
With `Cc1ccccc1OCC(O)CN1CCN(c2ccccn2)CC1` (stereo unspecified) the “activity change, negative = growth inhibition” value was -1.08%.
With `Cc1cc(=O)[nH]c(N/N=C/c2ccc3c(c2)OCCO3)n1` the “activity change, negative = growth inhibition” value was 16.8%.
For `CCOC(=O)c1ccc(NC(=O)CSc2nc3c([nH]c4ccccc43)c(=O)n2C)cc1`, the Potency was 9.2 µM (active).
In the case of `COc1ccc(NC(=O)C(c2ccccc2)N2Cc3ccccc3C2=O)cc1` (stereo unspecified), the “activity change, negative = growth inhibition” value is reported as -8.19%.
In the case of `NC(=O)COC(=O)c1cc(S(=O)(=O)N2CCN(c3ccccc3)CC2)ccc1Cl`, the “activity change, negative = growth inhibition” value is reported as -2.99%.
For `CC(=O)c1ccc(NC(=O)COc2ccccc2-c2nc(-c3ccccc3)no2)cc1`, the “activity change, negative = growth inhibition” value was -10.5%.
In the case of `COc1ccc(-c2nn(-c3ccccc3)cc2/C=N/Nc2ccccn2)cc1OC`, the Potency is reported as 5.8 µM (active).
In the case of `CCC(=O)Nc1ccccc1-c1nc2ccccc2n(CC(=O)Nc2ccc(C)c(C)c2)c1=O`, the “activity change, negative = growth inhibition” value is reported as -29%.
For `COc1ccc(CCNC2=C(Cl)C(=O)N(Cc3ccccc3)C2=O)cc1OC`, the Potency was 20.6 µM (active).
With `N#C[C@]1(S(=O)(=O)c2ccccc2)C[C@@H]2ON=C(c3cccc(Br)c3)[C@@H]2C1` the Potency was 6.51 µM (active).
With `COc1ccc(S(=O)(=O)N2CCOC2CNC(=O)C(=O)NCc2ccncc2)cc1OC` (stereo unspecified) the “activity change, negative = growth inhibition” value was -2.25%.
With `Cc1occc(=O)c1OCc1c(Cl)cccc1Cl` the “activity change, negative = growth inhibition” value was 12.3%.
For `O=C(Cc1ccc(S(=O)(=O)N2CCOCC2)s1)N1CCN(c2ccc(C(F)(F)F)cc2[N+](=O)[O-])CC1`, the Potency was 9.2 µM (active).
With `Cc1ccc(S(=O)(=O)N(C)c2ccc(OCC(=O)NC3=NCCS3)cc2)cc1` the “activity change, negative = growth inhibition” value was 1.46%.
In the case of `COc1ccc(C(=O)NC(=O)CSc2nnc(-c3ccco3)n2-c2ccccc2)cc1`, the “activity change, negative = growth inhibition” value is reported as -8.95%.
With `Cn1c(=O)c2sccc2n2c(CCC(=O)NCc3ccccc3Cl)nnc12` the “activity change, negative = growth inhibition” value was -28.7%.
With `C=CCn1c(CSc2nc3ccccc3s2)nnc1SCC(=O)NCc1ccco1` the “activity change, negative = growth inhibition” value was 1.91%.
For `NC(=O)CSc1nnc(NC(=O)c2ccc(Br)o2)s1`, the “activity change, negative = growth inhibition” value was -14.2%.
In the case of `CCC1Sc2ccc(S(=O)(=O)CCC(=O)NCc3cccs3)cc2NC1=O` (stereo unspecified), the Potency is reported as 14.6 µM (active).
In the case of `COc1ccc(C(=O)Nc2c(N)nc(SCC(=O)Nc3ccc(C(C)=O)cc3)[nH]c2=O)cc1`, the “activity change, negative = growth inhibition” value is reported as 5.39%.
In the case of `COc1ccc(CNC(=O)C(=O)N2CCC3(CC2)OCCN3S(=O)(=O)c2ccc(C)cc2)cc1`, the “activity change, negative = growth inhibition” value is reported as -24.9%.
For `CCOC(=O)[C@]12CCCC=C1N(CCC1=CCCCC1)C(=O)[C@H](CC(=O)N1CCCCC1)C2`, the Potency was 5.17 µM (active).
In the case of `CCOc1ccc(C(=O)c2cn(Cc3ccccc3OC)c3ccc(F)cc3c2=O)cc1`, the Potency is reported as 20.6 µM (active).
In the case of `CCOc1cc(C(=S)N2CCOCC2)ccc1OS(=O)(=O)c1ccc(Br)cc1`, the Potency is reported as 20.6 µM (active).
In the case of `CC1(C)C2CCC1(CS(=O)(=O)NCCc1c[nH]c3ccccc13)C(=O)C2` (stereo unspecified), the “activity change, negative = growth inhibition” value is reported as -19.2%.
In the case of `N#CCCN(C(=O)COC(=O)c1ccc(S(=O)(=O)N2CCCCCC2)cc1)c1ccccc1`, the “activity change, negative = growth inhibition” value is reported as -20.9%.
With `O=CNc1cc(-c2ccc(C(=O)N3CCOCC3)cc2)cn2c(-c3ccc(F)cc3)cnc12` the Potency was 18.4 µM (active).
With `O=C(OCc1cn([C@@H]2C[C@H](c3ccc(Cl)cc3)N(Cc3cccs3)C[C@H]2O)nn1)c1ccccc1` the “activity change, negative = growth inhibition” value was -8.11%.
In the case of `Cc1ccc(CN(C)C[C@@H]2OCc3cnnn3CCCC(=O)N([C@@H](C)CO)C[C@H]2C)cc1`, the “activity change, negative = growth inhibition” value is reported as -26.1%.
With `Cc1cc(NC(=O)OC(C)C)ccc1-c1ccc(NC(=O)OC(C)C)cc1C` the “activity change, negative = growth inhibition” value was -2.37%.
